Reference: the supplement of paper PMC12636033
± gives the standard deviation of the averaged measurements. Over roughly 33,000 sequences, “E-score (rank enrichment, -0.5 to 0.5)” has its median near -0.0028; the highest 2% begin near 0.23. Shown is part of a subset that was picked to be rich in the highest values.

Tested on: 2Sb-muMax20 (muMax20 with two 1,3-bis(methyl)benzene Cys staples, A13C/A17C and Q88C/A92C, C-terminal Lys)
Experiment: PBM 8-mer E-score (E-score (rank enrichment, -0.5 to 0.5)); higher = stronger preferential binding
Description: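 Protein binding microarray (universal PBM chip covering all 10-mers in fixed probe flanks) with chemically synthesized human Max(13-93) bHLH-LZ analogs (not full-length Max) bearing noncanonical residues (hArg, Tha, Aib, Nle at 65) and aromatic Cys staples. Read-out per 8-mer (and its reverse complement): E-score (rank-based enrichment, -0.5 to 0.5) and Z-score of median probe intensity.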

Sequence	PBM 8-mer E-score
AGAATTGA	-0.00649 ± 0.005
CTGTATTA	-0.0311 ± 0.058
ATTAACAC	0.239 ± 0.026
AAGCTTCT	0.104 ± 0.092
ACTCACAA	0.124 ± 0.028
ACGCCCCG	-0.046 ± 0.025
GAGTGCCA	-0.0641 ± 0.028
CCATAGTA	0.161 ± 0.049
ATCGTTGG	-0.105 ± 0.092
CTAATGTC	-0.0718 ± 0.018
ATTTTAGA	0.0196 ± 0.021
AATAGCAA	0.106 ± 0.11
TCCATTAA	-0.0453 ± 0.043
GAACATGC	0.136 ± 0.0025
CATGCATC	0.0655 ± 0.044
AATTACCA	0.217 ± 0.039
CGAACATA	0.233 ± 0.037
ACAATACA	0.0315 ± 0.045
CATTAATA	0.148 ± 0.024
ATTCATAC	0.276 ± 0.044
ACTTAGAA	-0.02 ± 0.04
AAAGTTAT	0.0271 ± 0.025
GGGCGACC	-0.0448 ± 0.029
CGAACAAA	0.261 ± 0.021
AGTGCTGC	-0.166 ± 0.021

Sequence	PBM 8-mer E-score
AATAAAAG	0.241 ± 0.065
CCGTATGA	-0.0951 ± 0.073
CCATACAA	0.115 ± 0.024
AACATAAC	0.202 ± 0.012
AGTAAGTC	0.1006 ± 0.00054
ACGAATGG	0.073 ± 0.041
ATTTTAAA	0.126 ± 0.03
ATATTAAT	0.302 ± 0.02
CAAATATA	0.151 ± 0.0063
ATGCTAGC	0.17 ± 0.0032
TCCGTCCA	-0.0552 ± 0.013
ATACTGCG	0.0194 ± 0.043
AATACGCT	0.188 ± 0.045
ACCGTAGC	-0.0428 ± 0.011
CTCCCACC	0.27 ± 0.025
GATAATCA	0.188 ± 0.037
ATTCGGAG	-0.0732 ± 0.026
CGAATCAG	-0.163 ± 0.065
ACCTCCCA	-0.0967 ± 0.065
GGAATTAA	0.166 ± 0.031
AGCATAAG	0.0893 ± 0.055
AATTGGGC	0.1581 ± 0.00092
AACGAGAA	0.238 ± 0.04
AATCCCAA	0.158 ± 0.025
CTAGGGTA	-0.0583 ± 0.021

Sequence	PBM 8-mer E-score
AACGTACA	0.0315 ± 0.031
ATGGCCAT	0.238 ± 0.048
GTATTACA	0.253 ± 0.024
CCCCAACC	0.131 ± 0.087
ATTGTTTC	0.248 ± 0.046
AAGGGCCG	-0.18 ± 0.018
AATTGGAA	0.00538 ± 0.0076
CTACAAGC	-0.00747 ± 0.0035
GATGGGTA	0.246 ± 0.021
ATCAGCTA	0.00813 ± 0.027
AGCGCTCG	-0.0768 ± 0.062
AAAGTACT	0.136 ± 0.092
ACATCCTC	0.028 ± 0.067
AATTGTAA	0.165 ± 0.011
GACTCAGA	-0.115 ± 0.064
AAGACACG	0.23 ± 0.029
TTAATTAA	0.281 ± 0.08
ACGGAGCA	0.0531 ± 0.012
AATTGGGG	0.317 ± 0.0083
AGCCAACC	0.106 ± 0.0086
ATTACTAG	-0.0604 ± 0.047
ATCAAGAA	0.121 ± 0.044
CTGACGCC	-0.0915 ± 0.025
ATACATTC	0.32 ± 0.023
AGATCCCA	-0.0112 ± 0.031

Sequence	PBM 8-mer E-score
CTTGGGCA	0.0256 ± 0.03
ATGTTTAC	0.195 ± 0.0024
CAGTCTGG	-0.18 ± 0.038
CGAATCAA	0.2677 ± 0.00054
CGGCTAAC	-0.13 ± 0.011
CAATGAGC	-0.0934 ± 0.018
AGGCGGGC	0.00216 ± 0.077
CCCGTCGA	-0.109 ± 0.064
ACGCACAG	-0.146 ± 0.017
GTTTCTGA	0.0103 ± 0.029
GCCCCACC	0.289 ± 0.051
GTTAACTA	0.207 ± 0.1
AACATCGA	0.0919 ± 0.039
ACGTGATA	0.244 ± 0.05
ATAATGGG	0.238 ± 0.034
ACATAGTA	0.141 ± 0.013
CTCCTTGC	-0.0809 ± 0.064
CGTTAACC	0.0325 ± 0.077
ACCTGCGC	-0.114 ± 0.011
AAGACGTC	0.0152 ± 0.028
CTTCAGAC	-0.147 ± 0.0041
ACCCCAGA	0.156 ± 0.044
CACGTGCG	0.39 ± 0.022
ACTAATTA	0.226 ± 0.024
ATTCCGTA	-0.178 ± 0.0038

Sequence	PBM 8-mer E-score
AATACAAA	0.293 ± 0.0033
AAGTGGGC	0.0223 ± 0.023
CTCGCCAG	-0.193 ± 0.077
CAATTCCA	0.021 ± 0.024
CCAATTGA	0.252 ± 0.0093
ATCACCCG	-0.202 ± 0.044
ACCCATAC	0.119 ± 0.051
AGTCATTA	0.0586 ± 0.056
GTCGGGCA	-0.103 ± 0.025
ACATATGC	0.0308 ± 0.041
CATACGTC	-0.00541 ± 0.00038
CTAATCAA	0.277 ± 0.014
CTGCATTA	0.0983 ± 0.0036
AATGCGTA	0.192 ± 0.017
CAGGAAAC	-0.0883 ± 0.035
CAATACAA	0.234 ± 0.0058
AAATATAC	0.138 ± 0.019
CAAGTAAA	0.114 ± 0.018
TCGAAGAA	0.0801 ± 0.041
CAGGGAGC	-0.238 ± 0.051
ACCTCCGG	-0.194 ± 0.037
GTACCTAA	0.015 ± 0.015
CAGGGGGG	-0.241 ± 0.072
GGGGATCA	0.0797 ± 0.027
AAACCTAT	-0.107 ± 0.033

Sequence	PBM 8-mer E-score
CCCCCATA	0.0403 ± 0.02
ATGGGGGG	-0.078 ± 0.064
AACATGCT	0.0156 ± 0.11
AGCTATTA	0.251 ± 0.019
AATGTGGC	0.0323 ± 0.0018
CCGATCGG	-0.289 ± 0.039
ACACAGAG	-0.0541 ± 0.0044
CTTAAATA	0.056 ± 0.014
GTTGATGA	0.108 ± 0.0079
CTAATTAC	0.139 ± 0.051
AAAGTTTC	-0.0128 ± 0.036
ACTACATG	0.123 ± 0.031
AATGCATG	0.26 ± 0.017
ACAGAAAG	0.278 ± 0.04
AGTGGGCA	0.0757 ± 0.023
AGAGCCAT	-0.0498 ± 0.022
CGAAATTA	-0.0924 ± 0.033
AATGACCG	-0.0804 ± 0.021
AATGAAGA	0.0161 ± 0.012
CATACAAG	0.0617 ± 0.023
CAAATTCG	0.000655 ± 0.064
CGTACCCA	0.0446 ± 0.097
AATACGTC	0.0547 ± 0.024
CTATCATA	0.149 ± 0.03
AATTATTA	0.18 ± 0.032

Sequence	PBM 8-mer E-score
ATGATACC	0.127 ± 0.024
AAAACGTT	0.189 ± 0.024
ACACGTGC	0.409 ± 0.0079
TAAGGCTA	0.0712 ± 0.066
AGTAGGGA	0.0636 ± 0.013
GGAGAGTA	-0.0215 ± 0.08
AGTAGGGG	0.306 ± 0.0088
TACGTGCA	0.1615 ± 0.00067
CCCGCCCA	0.4 ± 0.012
AACCCAAT	-0.0928 ± 0.095
CCTCTGGC	-0.104 ± 0.017
ATATCATA	0.239 ± 0.055
ATGATTAA	-0.061 ± 0.032
AACCATTA	0.276 ± 0.005
CATTTATA	0.137 ± 0.013
CCCACGCC	-0.189 ± 0.095
GTGATTAA	0.234 ± 0.019
ATAAGACC	0.114 ± 0.078
AAACTTGA	0.163 ± 0.048
CACGTGTC	0.366 ± 0.032
ATCGGATC	-0.225 ± 0.064
ACAAAACG	0.262 ± 0.006
